# Screens from PubChem BioAssay.
# Cycloheximide cs: affects cycloheximide protein synthesis inhibition readout, counter-screen. cell reporter, cycloheximide protein synthesis inhibition counterscreen. max response, %. 300,000 tested, 12% active. AID 2314; in the data active = max response mostly above about 13%, no sharp cut-off; inactive = mostly below about 14%; also: read at 38.3 µM for the half of the compounds with a filed dose; 0% is about no effect
# Pf growth 96h: inhibits malaria parasite growth, 96 h; P. falciparum luciferase reporter growth, 96 h; Potency, µM (doses to about 28.7 µM), inactives show top-dose activity change, negative = inhibition, actives largely listed as inhibitors; 320,000 tested, 6.9% active; AID 504834; also: potency is read from the fitted curve at half-maximal effect; % is scaled to controls: 0 for no effect and ±100 for the full control effect
#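 Two-generation exposure (96 h) targets delayed-death phenotype. Reporter parasites carrying integrated firefly luciferase, in red cells at 2% hematocrit and 0.05% parasitemia final, kept at 37 C, 5% CO2; luminescence loss indicates inhibition.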
# Shiga toxin inh: blocks Shiga toxin action in Vero cells; Vero cells, Shiga toxin protein synthesis inhibition reporter; inhibition, % at 38.7 µM; 290,000 tested, 9.2% active; in the data active = inhibition mostly above about 28%, no sharp cut-off; inactive = mostly below about 43%; also: 0% is about no effect
# HCMV inh: inhibitors of human cytomegalovirus | activity change, negative = inhibition, % at 57.5 µM | HFF cells, HCMV-luciferase reporter, 72 h; stronger effect = lower value | 410,000 tested, 4.5% active; in the data active = activity change below about -60%; inconclusive = no clear call, values can overlap the other calls; inactive = above about -39%; also: % is scaled to controls: 0 for no effect and ±100 for the full control effect
#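 Two compound doses tested in HFFs infected with HCMV-luciferase, MOI 1 PFU/cell, 72 h at 37C. Lysate luminescence read with OneGlo; data normalized against buffer-only and 10uM Salinomycin inhibitor controls.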
# Pf growth 48h: P. falciparum growth inhibition at 48 hours (one generation); P. falciparum luciferase growth in erythrocytes, 48 h; AID 504832; 310,000 tested, 5.9% active; Potency, µM (doses to about 28.7 µM), inactives show at the highest dose activity change, negative = inhibition, actives largely listed as inhibitors; also: potency is read from the fitted curve at half-maximal effect; % is scaled to controls: 0 for no effect and ±100 for the full control effect
#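 In quantitative HTS format, infected erythrocytes bearing luciferase-reporter parasites were treated for a single generation at 37 C. Luminescence after adding detection reagent served as the growth measure.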
# Numbers without * were called inactive; ? = inconclusive; / = no result shown; [ ] = remark or other dose. A selection: hits, their analogues and other compounds. The true share with any hit is near 20%. Unless noted, calls follow the shape of the dose curve; as a rule, active = well fitted inhibition curve with a large enough effect; inconclusive = small, poorly fitted or top-dose-only effect, or another doubt; inactive = no such curve, though single readings can be large or run the other way.
SMILES,Cycloheximide cs,Pf growth 96h,Shiga toxin inh,HCMV inh,Pf growth 48h
CCCCC(CC)CNCC(O)c1ccccc1 (configuration not stated),9,?,-3,?,?
Cn1c(N)c(C(=O)COC(=O)/C=C/c2ccc(Cl)c(Cl)c2)c(=O)n(C)c1=O,/,/,/,2,/
Oc1c(C=NCc2ccccc2)sc2ccccc12,28*,-3%,91*,-29,36%
Cc1ccc(Oc2ccccc2NC(=O)CSCC(=O)Nc2cc(C)on2)cc1,/,-4%,/,-75*,?
CS(=O)(=O)c1cnc(-c2cccnc2)nc1N,6,42%,36,-91*,24%
CCCCn1c(N)c(C(=O)NCCN2CCOCC2)c2nc3ccccc3nc21,-2,8%,-13,4,?
Cc1ccc2cc(CCNC(=O)CCCc3ccccc3)c(=O)[nH]c2c1C,-1,?,-7,-2,-3%
CC(C)(C)NC(=O)NC(=O)COC(=O)c1c(F)cccc1Cl,36*,29%,109*,8,-17%
Cc1ccc(NC(=O)Cn2c(=S)[nH]c3ccccc32)cc1,22*,?,42,?,20%
O=C(CCCN1C(=O)/C(=C/c2cccc(Br)c2)SC1=S)Nc1ccccn1,-2,?,-5,-101*,?
OCc1cn(-c2ccccc2)nc1-c1cccnc1,11,9%,-12,?,13%
Cc1ccnc(NC(=O)c2cccc(NC(=O)Cc3ccccc3)c2)c1,15*,?,41,-32,-16%
O=C(Nc1ccc2nc(SCC(=O)N3CCCC3)sc2c1)c1ccc(Br)cc1,/,/,/,-8,/
CCOC(=O)c1c(NC(=O)CSc2cn(CCNC(=O)c3ccccc3OC)c3ccccc23)sc2c1CCC2,/,/,/,-6,/
Cc1ccc(-c2noc(CSc3ccccc3)n2)cc1,33*,82%,77*,54,/
COC(=O)c1cc2oc3ccccc3c2n1Cc1nc(-c2ccc(OC)cc2)oc1C,/,/,/,1,/
CNC(=O)CC1C(=O)N(c2ccc(F)cc2)C(=S)N1NC(=O)c1ccc(Br)cc1 (configuration not stated),9,-13%,27,?,?
Cc1nc(SCC(=O)c2c[nH]c3ccccc23)n[nH]1,-1,20%,-2,-69*,88%
CN(C)c1ccc(NC(=O)/C=C/c2c(Cl)cccc2Cl)cc1,41*,3%,59*,?,49%
Cc1coc2c(C)c3oc(=O)c(CCC(=O)N[C@@H](C)C(=O)N[C@@H](Cc4ccccc4)C(=O)O)c(C)c3cc12,1,?,-4,-20,37%
COCCCn1c(N)c(C(=O)OC(C)COC)c2nc3ccccc3nc21 (configuration not stated),-1,?,-5,-10,-9%
C[C@H](NC(=O)c1nc[nH]c1C(=O)NCCCCCNC(=O)OC(C)(C)C)C(=O)OC(C)(C)C,31*,?,57*,?,?
O=S(=O)(Nc1ccc(Br)cc1)N1CCOCC1,-1,9.3µM*,-1,-20,23%
O=S(=O)(c1ccccc1)N1C2CCC1CC(O)(c1cccnc1)C2 (configuration not stated),3,2.3µM*,2,3,4%
CCSc1nnc(NC(=O)COc2ccccc2[N+](=O)[O-])s1,62*,169%,185*,-87*,121%
SMILES,Cycloheximide cs,Pf growth 96h,Shiga toxin inh,HCMV inh,Pf growth 48h
Cc1ccsc1/C=N/NS(=O)(=O)c1ccc([N+](=O)[O-])cc1,48*,26%,31,37,-9%
CCCCCc1cc(=O)oc2c(C(CCN(CC)CC)c3cc(OC)c(OC)c(OC)c3)c(OC)cc(OC)c12 (configuration not stated),-4,3.7µM*,8,?,13µM*
COc1ccc(-c2noc(CSCC(=O)Nc3cccc(C(F)(F)F)c3)n2)cc1OC,/,/,/,-5,/
Cc1ccc(NC(=O)CN(C)C(=O)c2ccccc2Cc2ccccc2)cc1,/,?,/,1,?
O=S(=O)(c1cccs1)N1CN(Cc2ccc(Cl)cc2)c2nc3ccccc3nc21,15*,?,10,?,?
CN1C(=O)/C(=C/c2ccc(OCc3ccccc3F)cc2)N(C)C1=S,-3,-21%,/,2,-23%
CCCCCn1c(=O)[nH]c2cc(C(=O)N3CCN(c4ccccc4)CC3)ccc2c1=O,/,/,/,-3,/
CC(=O)c1cccc(N=c2scc(-c3ccc(S(=O)(=O)N4CCOCC4)cc3)n2CCO)c1,3,4.7µM*,-3,-98*,5.2µM*
Cc1ccc(NC(=O)CC(C)S(=O)(=O)c2ccc3c(c2)NC(=O)CO3)c(C)c1 (configuration not stated),/,/,/,-21,/
CCCCNS(=O)(=O)c1ccc(OCC(=O)N2CCN(Cc3ccc4c(c3)OCO4)CC2)cc1,12,10µM*,-5,-83*,?
Cc1ccccc1NC(=O)NC1CCCCC1C (configuration not stated),-3,-3%,7,35,22%
CN(Cc1ccccc1)C(=O)COc1ccccc1Cl,5,-5%,-5,-33,8%
COCCn1c(SCC(=O)Nc2ccc(S(=O)(=O)N3CCOCC3)cc2)nc2ccccc21,-4,47%,-14,-18,10µM*
O=C(Nc1cccc(-c2nnc(-c3ccccc3)o2)c1)C1CC1,27,34%[1.15 µM],28,?,?
CCOc1ccc2nc(NC(=O)c3cc(=O)c4cc(C)cc(C)c4o3)sc2c1,/,/,/,0,/
O=c1[nH]c2ccccc2cc1-c1nnn(-c2ccc(F)cc2)n1,23*,147%,49*,54,122%
Cc1c(C(=O)N2CCN(c3ccc(F)cc3)CC2)sc2nc(-c3ccccc3)cn12,-2,21%,2,-5,21%
COc1ccccc1NC(=O)Nc1nc(CC(=O)Nc2cccc(F)c2)cs1,/,2.1µM*,/,-1,4.1µM*
O=C(NCCNC(=O)c1ccccc1)c1ccccc1,-2,35%,-5,23,21%
COc1ccc(CCNC(=O)C2CCN(S(=O)(=O)c3ccc(SC)cc3)CC2)cc1,-2,0%,-7,-28,-21%
COc1ccc2c(CNCc3ccccc3OC)c(C(=O)O)n(Cc3ccc(F)cc3Cl)c2c1,/,/,/,7,/
COc1ccc2[nH]c(C)c(CCNCc3cc(OC)c(OC)c(OC)c3)c2c1,7,52%,-7,5,?
COc1ccc(-c2csc3nc(-c4ccc(F)cc4)oc(=O)c23)cc1,/,/,/,8,/
Cc1ccc(/C=c2\sc3nc(-c4ccccc4Br)nn3c2=O)o1,-1,12µM*,-4,16,4%
O=C(C[C@@H]1C/C=C\C[C@@H](Cc2ccc(F)cc2)C(=O)OCCNC1=O)NCCO,/,/,/,7,/
SMILES,Cycloheximide cs,Pf growth 96h,Shiga toxin inh,HCMV inh,Pf growth 48h
C[C@@H]1CC=C[C@H]2[C@H]1C(=O)N(Cc1ccccc1)[C@H]2c1ccc(F)c(-c2ccc(N(C)C)cc2)c1,-2,12µM*,35,28,?
Cc1cc(NC(=O)CSCC(=O)Nc2ccccc2N2CCCCC2)no1,/,?,/,-21,13µM*
Cc1sc(NC(=O)c2ccccc2F)c(CN2CCCCC2C)c1C (configuration not stated),71*,0%,61*,58,0%
CCc1[nH]nc(C(=O)N2CCCC(Nc3cccc(F)c3)C2)c1C (configuration not stated),31*,11%,66*,20,35%
COc1ccc(OC)c(-c2nnc3n2N=C(c2ccc(OC)c(OC4CCOC4)c2)CS3)c1 (configuration not stated),/,/,/,-75*,/
CCOC(=O)c1sc(Nc2nc3ccc(OC)cc3s2)cc1C,41*,?,74*,?,?
